# Most compounds without a hit are left out; they make up all but 1.9% or so of the library.
# PKM2 act = activators of human pyruvate kinase M2. AID 1631. purified PKM2, Kinase-Glo ATP luminescence, activation; response scale: 0% is enzyme alone, no compound. P14618. Potency, µM (doses to about 57.5 µM), for the others: at the top dose activation, actives largely listed as activators. 0.34% of 260,000 active; further: potency means the concentration at half of the fitted maximal effect; on the % scale 0 is the no-effect control and ±100 the full control effect; nearly all actives have a fitted effect of over 55% in size
#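 Purified hPK-M2 (>95% pure) converted ADP (0.1 mM final) to ATP with 0.5 mM PEP in 50 mM imidazole pH7.2, KCl, MgCl2, Tween 20, BSA; 1 h at room temperature. ATP detected by Kinase-Glo luminescence.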
# IL2 activator = activates IL-2 in a cell-based reporter assay; IL-2 activation reporter assay, cell-based qHTS; stimulated with anti-CD3/CD4/CD28 beads; in transgenic mouse T cells; AID 652025; activation, % (series mostly up to about 46 µM); 0.065% of 360,000 active; in the data active means activation above about 50%; inconclusive means mostly about 30% to 49%; further: 0% is about no effect
#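 Quantitative HTS in unstimulated transgenic mouse T cells, with memory T cells as non-tolerant control and PMA/ionomycin as tolerance-bypass control. Compound pretreatment lasted 60 minutes before 18 h bead stimulation; EGFP/DsRed fluorescence read.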
# USP2a block = inhibitors of human ubiquitin-specific protease USP2a; O75604; USP2 core, Ub-CHOP2 coupled fluorogenic reporter, 485/531; Potency, µM (series often up to 38.3 µM), for the others: at the highest dose activity change, negative = inhibition, most hits filed as inhibitors; 0.01% of 330,000 active; AID 463254;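 further: potency means the concentration at half of the fitted maximal effect; plate controls were DMSO wells for no effect and full inhibition by NEM control for full effect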
# Target sequence (O75604 whole entry, looked up): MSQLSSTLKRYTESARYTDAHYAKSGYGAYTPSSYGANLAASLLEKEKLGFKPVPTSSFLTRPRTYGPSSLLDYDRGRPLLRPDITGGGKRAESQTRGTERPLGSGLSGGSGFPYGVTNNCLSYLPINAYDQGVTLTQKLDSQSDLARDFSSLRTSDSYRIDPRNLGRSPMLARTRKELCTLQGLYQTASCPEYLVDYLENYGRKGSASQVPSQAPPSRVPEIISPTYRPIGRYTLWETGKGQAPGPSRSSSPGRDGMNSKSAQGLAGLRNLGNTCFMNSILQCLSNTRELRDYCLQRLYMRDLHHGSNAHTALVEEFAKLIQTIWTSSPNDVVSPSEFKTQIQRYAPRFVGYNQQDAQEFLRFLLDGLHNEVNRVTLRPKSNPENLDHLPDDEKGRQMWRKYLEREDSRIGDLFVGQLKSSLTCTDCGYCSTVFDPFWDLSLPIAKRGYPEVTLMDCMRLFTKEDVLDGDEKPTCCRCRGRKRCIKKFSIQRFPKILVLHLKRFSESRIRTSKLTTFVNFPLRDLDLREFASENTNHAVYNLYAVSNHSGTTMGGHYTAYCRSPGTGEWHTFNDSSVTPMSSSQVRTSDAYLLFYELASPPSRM
#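 USP2 core (10nM final) preincubated 30min RT with compound in 20mM Tris-HCl pH 8.0, 2mM CaCl2, 2mM beta-mercaptoethanol, 0.05% CHAPS; 25nM Ub-CHOP2 plus 25nM reporter substrate added, fluorescence (Ex485/Em531) read after 60min.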
# a7 integrin act = activates integrin-mediated alleviation for muscular dystrophy. alpha7betagal myoblasts, beta-gal FDG fluorescence, 48 h. Potency, µM (top dose mostly 38.3 µM), for the others: at the top dose activation, actives largely listed as activators. 0.064% of 350,000 active. AID 624291;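 further: potency means the concentration at half of the fitted maximal effect; 100% = response of the positive control SU9516; nearly all actives have a fitted effect of over 60% in size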
#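 alpha7betagal+/- myoblasts (passage 13, 250/well) treated 48 h at 37C with compounds at 1:260 dilution of DMSO stock. Lysed, then beta-galactosidase activity read as FDG fluorescence (ex 480/em 540) after 30 min, with pre-read for autofluorescence.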
# ClpP mod = qHTS Assay for Activators of ClpP. ATP-dependent Clp protease proteolytic subunit (Bacillus subtilis (strain 168)), P80244. purified B. subtilis ClpP, FRET peptide cleavage, 20 min. Potency, µM (highest dose often 57.5 µM), for inactives: at the highest dose activity change, negative = active. 1.9% of 340,000 active. AID 651965, 2013; active means well fitted falling curve with a large enough effect; inconclusive means small, poorly fitted or top-dose-only effect; inactive means no such curve, though single readings can be large or run the other way; further: potency means the concentration at half of the fitted maximal effect; the source files actives as falling curves though it sought activators and does not explain the sign; nearly all actives have a fitted effect of over 65% in size
# Target sequence (P80244 whole entry, looked up): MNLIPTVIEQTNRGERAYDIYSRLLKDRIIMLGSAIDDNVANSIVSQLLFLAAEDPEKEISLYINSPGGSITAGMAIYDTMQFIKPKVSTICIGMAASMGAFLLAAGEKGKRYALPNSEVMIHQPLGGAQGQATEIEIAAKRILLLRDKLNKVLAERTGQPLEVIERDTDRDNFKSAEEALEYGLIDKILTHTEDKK
#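 Purified B. subtilis ClpP, 10 microg/mL final in Tris/HCl pH8 with KCl, BSA, glycerol and Tween-20, cleaved an Abz/nitrotyrosine-quenched decapeptide. Fluorescence (ex 320, em 430) was read at 0 and 20 min at room temperature. Delta was normalized to 5.8 microM ADEP and DMSO/no-enzyme controls.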
# Pin1 inhibitor = human Pin1 inhibition. Q13526. Pin1 FP peptide displacement, HiFluor488, 10 min. Potency, µM (top dose mostly 115 µM), inactives show top-dose activity, negative = inhibition, most hits filed as inhibitors. 0.009% of 390,000 active. AID 504891; active means well fitted inhibition curve with a large enough effect in the polarisation, with a control signal flat, not every such curve was filed as active; inconclusive means small, poorly fitted or top-dose-only effect, or effect the other way, or a change in a side signal; inactive means no such curve, though single readings can be large or run the other way; the % refers to the polarisation; further: potency means the concentration at half of the fitted maximal effect; on the % scale 0 is the no-effect control and ±100 the full control effect
# The depositor's hits bear a star; ? = inconclusive; . = no result given; ! = not active in a repeat; [ ] = remark or other dose. Unless noted, the call rests on the fitted dose curve; in most records, active means well fitted curve in the direction sought with a large enough effect; inconclusive means small, poorly fitted or top-dose-only effect, or another doubt; inactive means no such curve, though single readings can be large; an effect the other way counts as inactive or inconclusive.
SMILES,PKM2 act,IL2 activator,USP2a block,a7 integrin act,ClpP mod,Pin1 inhibitor
CC1CCCCC12NC(=O)N(CC(=O)OCc1cccc(F)c1)C2=O (stereo not given),.,-0.4,2.1%,10µM*,-0.6%,7.3%
CCc1ccc(-n2nc(CO)c(C(=O)NCCCc3ccccc3)n2)cc1,.,.,.,.,28.2µM*,-1.1%
CC1(C)CC(=O)C2=C(C1)Nc1ccccc1NC2c1cccs1 (stereo not given),2.1%,-0.2,3.9%,6.9%,.,0.3%
COc1ccc(-c2ccccc2)cc1NCc1ccccc1C,0.5%,-0.4,3.2%,0.0%,12.6µM*,-1.7%
CCCC(=O)Nc1nc2nc(-c3ccccc3)cc(-c3ccccc3)n2n1,-4.7%,-0.9,1.8%,2.4%,12.6µM*,7.3%
Cc1nc(-c2ccc(S(=O)(=O)N3CCCN(CCc4ccccc4)CC3)s2)cs1,11.3%,-2.5,-1.7%,-49.2%,.,3.8%
CC(C)c1cccc(NC(=O)COC(=O)c2ccccc2OCc2cccc(Br)c2)c1,.,.,.,.,-13.3%,.
O=C(O)c1cccc(O)c1O,.,0.4,.,.,-16.8%,-1.3%
O=S(=O)(c1ccc(Cl)cc1)N1CCN(c2nc(-c3cccc(Br)c3)nc3ccccc23)CC1,.,.,.,.,.,13.9%
Cc1cn2c(=O)c(S(=O)(=O)NCc3ccccc3Cl)c(C)nc2s1,.,.,.,.,15.8µM*,2.3%
Cc1nn(-c2ccccc2)c(N2CCCC2)c1/C=N/NC(=S)Nc1cc(C(F)(F)F)ccc1Cl,-0.9%,0.6,-0.3%,8.6%,28.2µM*,-1.5%
COc1ccccc1Oc1nc(-c2ccccc2)cc(C)c1S(C)(=O)=O,1.7%,-2.9,-6.8%,6.7%,25.1µM*,1.8%
Cc1c(C(=O)N2CCCCC2)c(S(=O)(=O)Nc2cccc(Br)c2)c(C)n1C,.,-2.0,2.3%,10µM*,1.6%,1.9%
Cc1cnc2c(C)ccc(C)c2c1/C=C/c1ccc(N(C)C)cc1,.,.,.,.,-3.0%,.
Cc1cnccc1/C=C/c1ccc(N)cc1,.,.,.,.,-7.5%,.
Cc1cc(C)n(C(=O)c2ccc(NC(=O)C3COc4ccccc4O3)cc2)n1 (stereo not given),0.2%,0.2,.,9.5%,35.5µM*,2.9%
COc1cc2cncnc2cc1OCCCCC(N)=O,.,.,.,.,-24.4%,.
CCOC(=O)N1CCN(C(=S)Nc2ccc3nc(N4CCN(CC)CC4)cc(C)c3c2)CC1,-0.3%,-2.9,3.2%,-32.6%,15.8µM*,5.4%
Cc1ccc(S(=O)(=O)Nc2ccccc2C(=O)Nc2nc(-c3ccc(F)cc3)cs2)cc1,-18.4%,-4.2,?,-57.7%,15.8µM*,-12.9%
CCOc1ccc(-n2nc(CO)c(C(=O)NCc3cccs3)n2)cc1,.,.,.,.,7.94µM*,?
CCOc1ccc(S(=O)(=O)NCC2CCCO2)c2cccnc12 (stereo not given),3.1%,2.3,-2.2%,-9.1%,39.8µM*,-6.6%
Cc1cccc2[nH]c3c(N4CCC5(CC4)OCCO5)ncnc3c12,1.7%,-3.1,0.8%,-37.9%,?,6.8%
CCCc1cc(=O)n2[nH]c(C)cc2n1,-0.6%,-1.6,1.8%,33.8%,31.6µM*,10.5%
CCc1nc(N2CCOCC2)c(C#N)c2c1CCCC2,7.7%,-1.5,-0.1%,-14.2%,95.0%,-9.8%
CCOC(=O)N(C)c1ccc(C(O)(C(F)(F)F)C(F)(F)F)cc1,17.3%,-1.2,1.5%,5.8%,31.6µM*,-5.4%
SMILES,PKM2 act,IL2 activator,USP2a block,a7 integrin act,ClpP mod,Pin1 inhibitor
Cc1c(Br)cc(F)c([S+](=O)([O-])N2CCN([S+](=O)([O-])c3ccc4c(c3)OCCO4)CC2)c1F,.,.,.,.,.,1.8%
CC(=O)OCC(NC(=O)C(C)NC(=O)OC(C)(C)C)C1OC(n2cc(F)c(=O)[nH]c2=O)C(OC(C)=O)C1OC(C)=O (stereo not given),.,.,.,.,.,-2.1%
CCCCN(CCCC)c1ccc(C=Nc2ccc(/C=C/c3ccnc4ccccc34)cc2)cc1C,.,.,.,.,-2.1%,.
O=C(Nc1ccc2nn(-c3ccccc3)nc2c1)c1ccc2c(c1)OCCO2,4.9%,1.2,3.6%,-19.1%,8.91µM*,3.3%
Nc1ccc(C(=O)OCCCc2nc3ccccc3[nH]2)cc1,-10.0%,-0.4,-2.0%,5.0%,28.2µM*,-5.4%
CC(O)Cn1ccccc1=N (stereo not given),0.8%,-0.3,1.5%,18.2%,15.8µM*,-5.6%
Cc1ccc(N2C(=O)CC(Sc3ccccc3C(=O)O)C2=O)c([N+](=O)[O-])c1 (stereo not given),?,-1.3,2.5%,-5.9%,.,-19.3%
COc1ccccc1Nc1nc2ccc(C)cc2cc1C#N,-0.5%,0.4,2.4%,?,25.1µM*,4.2%
CC(=O)c1cccc(NC(=S)NC2CC2)c1,-2.4%,0.1,1.1%,-7.0%,-0.6%,-1.6%
COc1ccc(C2/C=C\CN(S(=O)(=O)CC34CCC(CC3=O)C4(C)C)CC(=O)N2Cc2ccc(F)cc2)cc1 (stereo not given),.,.,.,.,.,1.3%
COc1ccc(C2CC(c3ccccc3)Oc3cc4c(cc32)OCO4)cc1 (stereo not given),.,.,.,.,.,22.3%
Cc1ccc(-c2noc(-c3cc4ccccc4oc3=O)n2)cc1,-4.2%,0.3,0.8%,-6.4%,-7.2%,2.3%
CC(C)C(=O)Nc1ccc(NC(=S)NC(=O)c2ccc([N+](=O)[O-])cc2)cc1,0.0%,-2.0,2.3%,5.4%,1.3%,-3.1%
CCCCNC(=S)NCCCN(Cc1ccc(Cl)c(Cl)c1)c1ccc(Br)cn1,.,.,.,.,.,11.8%
N#Cc1nc(-c2ccccc2Cl)oc1N1CCOCC1,-7.5%,-2.5,0.7%,29.1%,8.91µM*,2.7%
CSc1cnc2c(=O)n(C)c(=O)[nH]c2n1,-0.5%,1.2,-0.8%,5.2%,15.8µM*,-8.3%
NC(=O)C1CCN(c2ncc(-c3ccc4c(c3)OCO4)s2)CC1,.,.,.,.,.,-12.0%
Nc1ncnc2c1[nH]c(=S)n2C1OC(CO)C(O)C1O (stereo not given),.,.,.,.,-0.3%,0.3%
O=C(Nc1nc2ccc(Cl)cc2s1)c1cccc(N2C(=O)CCC2=O)c1,.,-4.2,0.2%,25.6%,35.5µM*,18.8%
N#Cc1nc(COc2ccc(-c3ccccc3)cc2)oc1N1CCC(C(N)=O)CC1,.,.,.,.,-2.6%,1.2%
Cc1noc(Cn2c(=O)c3cc4c(cc3n(CC(=O)Nc3ccccc3Br)c2=O)OCO4)n1,.,.,.,.,11.2µM*,-3.7%
COc1ccc2[nH]c(=O)c(CN(C(C)=O)c3cccc(C)c3)cc2c1,0.1%,1.2,0.4%,-0.4%,35.5µM*,-7.3%
O=[N+]([O-])c1ccc(/C=C2\C=C(C(O)c3ccc([N+](=O)[O-])cc3)c3ccccc32)cc1 (stereo not given),.,.,.,.,-2.6%,.
O=C(COc1ccccc1Cl)Nc1ccc(OCc2cc(=O)n3ccsc3n2)cc1,.,.,.,.,-7.1%,-2.4%
